VHR inh abs: blocks human VHR1 dual specificity phosphatase. AID 1654. actives 0.52% (n = 290,000). inhibition, % at 13.3 µM. recombinant VHR phosphatase, pNPP absorbance; in the data active means inhibition above about 50%
Target sequence (P51452 whole entry, looked up): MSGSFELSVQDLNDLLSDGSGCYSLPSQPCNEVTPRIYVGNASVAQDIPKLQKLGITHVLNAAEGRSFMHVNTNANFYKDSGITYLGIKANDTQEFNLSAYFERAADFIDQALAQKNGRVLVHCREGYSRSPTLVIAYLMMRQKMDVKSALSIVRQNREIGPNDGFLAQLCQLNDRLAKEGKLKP
BJeLR lethal: kills HRASV12-expressing BJeLR cells; inhibition, % (no concentration beside the values); actives 0.17% (n = 300,000); AID 1554; BJeLR (HRASV12) viability, CellTiter-Glo ATP luminescence, 48 h; in the data active means inhibition above about 50%
SARS 3CLpro inh: SARS-CoV 3CLpro protease inhibition; P0C6X7; recombinant SARS-CoV 3CLpro, quenched FRET peptide cleavage; inhibition, % at 6 µM; actives 0.14% (n = 290,000); AID 1706; in the data active means inhibition above about 12%
PrPC TRFRET: reduces human prion protein on the cell surface. P04156. cell surface PrPC, TR-FRET read-out. inhibition, % at 13.8 µM. actives 0.43% (n = 370,000). AID 720596; in the data active means inhibition above about 24%
Large screens that a line does not name were inactive. The list is not random: actives were taken first. Their share in the collection is about 1.1%.

COC(=O)[C@]12C[C@H](CC(=O)NCc3ccc(C)o3)C(=O)N(CCC3=CCCCC3)C1=C[C@H](C(C)C)O[C@@H]2C1CC1	none (no result: VHR inh abs, BJeLR lethal, SARS 3CLpro inh)
O=C(N/N=C/c1cccnc1)/C(=C\c1cccs1)NC(=O)c1ccccc1	none
O=C(NC(Cc1ccccc1)C(=O)O)OCC1c2ccccc2-c2ccccc21 (stereo unspecified)	VHR inh abs 53.0
O=C(COc1ccccc1)N=C1SC2CS(=O)(=O)CC2N1Cc1ccccc1 (stereo unspecified)	VHR inh abs 60
O=C1NN(c2ccccc2)C(=O)/C1=C/c1ccc(Sc2cccc3ccccc23)o1	VHR inh abs 51.3
Cc1ccc(C#N)c(SCCN2CCCCC2)n1	VHR inh abs 52.0
O=C(Nc1c(C(=O)C2CC2)oc2ccccc12)c1ccc(Cl)cc1	VHR inh abs 50.8
O=c1[nH][nH]c2c(N=Cc3ccccc3O)ccc(F)c12	VHR inh abs 52.4 (no result: BJeLR lethal, PrPC TRFRET)
Oc1ccc(N2CCN(CC(O)c3ccccc3)CC2)cc1 (stereo unspecified)	VHR inh abs 50.4
COc1ccc(/C=N/NC(=O)c2cc[n+]([O-])cc2)cc1OC	none (no result: PrPC TRFRET)
CCC(CC)NC(=O)COC(=O)CCC(=O)c1cccs1	VHR inh abs 52
Cc1c(N)cc2c(c1N)C(C)(C)CC2(C)C	none (no result: VHR inh abs, BJeLR lethal, SARS 3CLpro inh)
CC1(C(=O)NC2CCc3ccccc32)CCN1CCc1ccccc1 (stereo unspecified)	none (no result: VHR inh abs, BJeLR lethal, SARS 3CLpro inh)
CCOC(=O)CSc1nnc2n(Cc3ccccc3)c(=O)c3c4c(sc3n12)CCC4	VHR inh abs 51.7 (no result: BJeLR lethal)
Cc1ccc(-c2cc(C(=O)NCc3cnn(C)c3C)c3cc(Br)ccc3n2)cc1	none
CC[C@]1(c2ccc(C)cc2)C(=O)N(C(=O)OC(C)C)N1C(=O)OC(C)C	none (no result: VHR inh abs, BJeLR lethal, SARS 3CLpro inh)
O=Cc1[nH]c2ccccc2c1N(C(=O)CCl)c1ccc([N+](=O)[O-])cc1	BJeLR lethal 111.2
COc1ccc(NC(=O)C(=O)NCC2CCCN2S(=O)(=O)c2ccc(C)cc2)cc1 (stereo unspecified)	BJeLR lethal 51.0 (no result: VHR inh abs, SARS 3CLpro inh)
CCOC(=O)c1cocc1C(=O)O	none (no result: VHR inh abs, BJeLR lethal, SARS 3CLpro inh)
COc1ccccc1CN1CCNC(=O)C1CC(=O)NCCCn1cccn1 (stereo unspecified)	none
CC1CCN(CC(O)CN2c3ccccc3Sc3ccccc32)CC1 (stereo unspecified)	VHR inh abs 58 (no result: PrPC TRFRET)
Cc1oc(-c2ccccc2Cl)nc1CS(=O)CC(=O)NCCc1ccccc1 (stereo unspecified)	none
O=c1ccc(-c2ccc(S(=O)(=O)N3CCN(c4ccccc4)CC3)o2)n[nH]1	none
CCN(C(=O)CN1C(=O)S/C(=C\c2cccc(OC)c2)C1=O)C1CCS(=O)(=O)C1 (stereo unspecified)	VHR inh abs 52
Cc1cc(C)c(C(=O)NNC(=O)c2cccnc2)c(C)c1	VHR inh abs 56
CCc1nc(N)nc(N)c1-c1ccc(Cl)cc1	BJeLR lethal 62
CCOC(=O)c1c(S(=O)(=O)Nc2ccc(C)cn2)c(C)n(C)c1C	VHR inh abs 51
CCCN1CCC(=O)N([C@H](COc2ccccc2)c2ccccc2)CC1	VHR inh abs 55
Nc1nc(Cl)nc(N(c2ccccc2)c2ccccc2)n1	none
O=C(Cc1ccccc1F)Nc1cc(Cl)ccc1N1CCCC1	none
Cc1nn(-c2ccccc2)c2sc(C(=O)NCCc3ccccc3)cc12	none (no result: VHR inh abs, BJeLR lethal, SARS 3CLpro inh)
CCOCCCNC(=S)N1CCCN(c2nc3cc(C)c(C)cc3cc2C#N)CC1	VHR inh abs 52.0
c1ccc(Cn2nnnc2C(c2cccs2)N2CCc3ccccc3C2)cc1 (stereo unspecified)	none (no result: PrPC TRFRET)
COc1cccc(NC(=O)n2ncc3c(C)cccc32)c1	BJeLR lethal 54
CC(C)CNS(=O)(=O)c1ccc(CCC(=O)NC2CCCC2)cc1	VHR inh abs 51.7
CCn1c(SCC(=O)N(C)c2ccccc2)nc2c([nH]c3ccccc32)c1=O	VHR inh abs 53.4
COC(=O)C1(C(=O)OC)C(C(=O)c2ccccc2)C1c1ccccc1 (stereo unspecified)	none (no result: VHR inh abs, BJeLR lethal, SARS 3CLpro inh)
CCCNC(=O)C1(C)CCCN(Cc2ccc(C(=O)OCC)o2)C1 (stereo unspecified)	none (no result: VHR inh abs, BJeLR lethal, SARS 3CLpro inh)
O=C(Oc1c(CN2CCOCC2)cc(Cl)c2cccnc12)c1cccs1	VHR inh abs 52
Nc1ccc2c3c(ccc([N+](=O)[O-])c13)CC2	none (no result: VHR inh abs, BJeLR lethal, SARS 3CLpro inh)
Cc1[nH]nc(SCC(=O)NC2CCCCC2)c1[N+](=O)[O-]	VHR inh abs 54
CS(=O)(=O)c1cccc(C(=O)OCC(=O)Nc2ccc3c(c2)OCO3)c1	none (no result: VHR inh abs, BJeLR lethal, SARS 3CLpro inh)
CCOP(=O)(c1ccc(N(C)C)cc1)C(O)c1ccc(C)cc1 (stereo unspecified)	none
COc1ccc(Oc2c(C(F)(F)F)oc3cc(OCC(=O)O)ccc3c2=O)cc1	none
N/C(=N\OC(=O)Oc1ccccc1)c1ccc(Br)cc1	none
O=C(Nc1ccc(C(=O)N2CCCCC2)cc1)[C@H]1O[C@@H](n2ccc(=O)[nH]c2=O)[C@H](O)[C@@H]1O	none (no result: VHR inh abs, BJeLR lethal, SARS 3CLpro inh)
CCN1CCN(C(=S)c2ccc(Cl)cc2)CC1	VHR inh abs 50.3
NC(=Nc1ccc(Br)cc1)c1ccccc1	VHR inh abs 51
O=C(NC1CCCC1)C(c1ccncc1)N(C(=O)Cc1cccs1)c1ccc(F)cc1 (stereo unspecified)	none
CC(C)n1c(NCc2cc(Cl)ccc2O)nc2ccccc21	VHR inh abs 54
NC(=O)c1sc2nc3c(c(-c4ccco4)c2c1N)CCCC3	none
COc1ccc2oc(=O)c(C(=O)NC3CCCCCC3)cc2c1	VHR inh abs 50
Cc1ccccc1Nc1nc(N)nc(CCl)n1	BJeLR lethal 67
COCC(=O)Nc1ccc2c(c1)C(=O)N(C)[C@@H]1CC[C@@H](CC(=O)OC)O[C@H]1CO2	none (no result: VHR inh abs, BJeLR lethal, SARS 3CLpro inh)
CCOc1ccc2nc(NC(=O)CN3C(=O)C4CCCCC4C3=O)sc2c1 (stereo unspecified)	none (no result: VHR inh abs, SARS 3CLpro inh)
O=C(/C=C/c1cn(-c2ccccc2)nc1-c1cccs1)NCCN1CCOCC1	none
O=C(Nc1nnc(-c2ccccc2Cl)o1)c1nc2ccccc2s1	VHR inh abs 53
CC(C)N(CCNS(=O)(=O)c1ccc(Cl)cc1)C(C)C	none
CC(=O)NCCNC(=O)c1ccc(CSc2nc3ccccc3s2)cc1	VHR inh abs 59.7
c1ccc(-c2nc3ccccc3c3nc4ccccc4n23)cc1	VHR inh abs 50.8
Cc1cc(NC(=O)Cn2ccsc2=N)c([N+](=O)[O-])cc1C	none
CC(C)CCN1C(=O)c2ccc(-c3nc4ccccc4c(=O)o3)cc2C1=O	VHR inh abs 50

Screens as filed in PubChem BioAssay.
